Measured values as given in PubChem BioAssay (NCATS).
Results filed as inconclusive are left out. A number with no mark means an inactive call. The source made the active and inactive calls. Calls follow the shape of the full dose curve.
% is scaled to controls: 0 for no effect and ±100 for the full control effect; potency is read from the fitted curve at half-maximal effect.

Experiment: qHTS assay for small molecule disruptors of the mitochondrial membrane potential - 5 hr assay (AID 651755); also: nearly all actives have a fitted effect of over 40% in size
Settings: JC-1-type ratio dye; series mostly up to 92.2 µM; ratio change, negative = disruption: at the top concentration
Source text: National Center for Advancing Translational Sciences [NCATS]
NIH Chemical Genomics Center [NCGC]
National Institutes of Environmental Health Sciences [NIEHS]
National Toxicology Program [NTP]
Mitochondrial membrane potential (MMP), one of the parameters for mitochondrial function, is generated by mitochondrial electron transport chain that creates an electrochemical gradient by a series of redox reactions. This gradient drives the synthesis of ATP, a crucial molecule for various cellular processes. Measuring MMP in living cells is commonly used to assess the effect of chemicals on mitochondrial function. […] The dye accumulates in the mitochondria of healthy cells as aggregates, with red fluorescence. The mitochondrial potential collapses and the dye can no longer accumulate in the mitochondria and remains in the cytoplasm in monomers, with green fluorescence.
2,000 HepG2 cells in 5 uL/well were dispensed into black, clear-bottom 1536-well plates using a Multidrop Combi (Thermo Scientific) dispenser. The assay plates were incubated overnight at 37C to allow cells to attach to the wells, followed by the transfer of 23 nL compound or DMSO vehicle by a pin tool (Kalypsys). The plates were incubated for 5 hr at 37C and 5% CO2, followed by the addition of 5 uL of 2X Mito-MPS dye (BD Biosciences) into each well using Flying Reagent Dispenser (Aurora Discovery) and then following 30 min incubation at 37C. Fluorescence intensity (490nm excitation and 535nm emission for monomers; and 540nm excitation and 590nm emissions for aggregates) was measured using an Envision plate reader.
In the case of `CN1[C@H]2CC(OC(=O)[C@H](CO)c3ccccc3)C[C@H]1[C@H]1O[C@H]12` (some centres not stated), the Potency was “inactive”. With `O=Cc1ccc(Cl)c(Cl)c1` the “ratio change, negative = disruption” value was 6.73%. For `Cc1cc(O)c(C(C)(C)C)cc1Sc1cc(C(C)(C)C)c(O)cc1C`, the Potency was 16.8 µM (active). For `c1ccc2c(c1)-c1cccc3c1c-2cc1ccccc13`, the “ratio change, negative = disruption” value was -7.08%. In the case of `C/C=C1\C(=O)C[C@H]2[C@@H]3CCC4=CC(=O)CC[C@]4(C)[C@H]3CC[C@]12C`, the “ratio change, negative = disruption” value was -11.5%. For `CC/C(=C(\c1ccccc1)c1ccc(OCCN(C)C)cc1)c1ccc(O)cc1`, the “ratio change, negative = disruption” value was -24.4%. For `ClC1=C(Cl)C(Cl)(Cl)C(Cl)=C1Cl`, the “ratio change, negative = disruption” value was 1.49%. For `O=[N+]([O-])c1cc([N+](=O)[O-])c2ccc(S(=O)(=O)O)cc2c1O`, the “ratio change, negative = disruption” value was -5.45%. In the case of `O=C(/C=C/c1ccc(O)c(O)c1)OC1C[C@](O)(C(=O)O)C[C@@H](O)[C@H]1O` (some centres not stated), the Potency was “inactive”. With `O=C1OC(O)C(C(Cl)Cl)=C1Cl` (configuration not stated) the “ratio change, negative = disruption” value was -19.2%. In the case of `CCCCCC/C(C=O)=C\c1ccccc1`, the “ratio change, negative = disruption” value was 1.24%. For `CCCCCCCC[N+](CCCCCCCC)(CCCCCCCC)CCCCCCCC`, the Potency was 2.66 µM (active). For `C=C(C)c1ccccc1`, the “ratio change, negative = disruption” value was 2.86%. With `O=C=Nc1ccc(Cc2ccc(N=C=O)cc2)cc1` the “ratio change, negative = disruption” value was -18.6%. For `CO[C@H]1/C=C/O[C@@]2(C)Oc3c(C)c(O)c4c(O)c(c5c(c4c3C2=O)NC2(CCN(CC(C)C)CC2)N=5)=NC(=O)/C(C)=C\C=C\[C@H](C)[C@H](O)[C@@H](C)[C@@H](O)[C@@H](C)[C@H](OC(C)=O)[C@@H]1C`, the “ratio change, negative = disruption” value was 6.45%. With `C=CC(=O)OCCOCCOC(=O)C=C` the “ratio change, negative = disruption” value was -4.86%. For `c1cc(OCC2CO2)cc(OCC2CO2)c1` (configuration not stated), the “ratio change, negative = disruption” value was 4.25%. In the case of `Nc1ccc2cc3ccccc3cc2c1`, the Potency was 3.76 µM (active). In the case of `CCC(C)Nc1ccc(NC(C)CC)cc1` (configuration not stated), the Potency was 59.6 µM (active). In the case of `Cc1cccc(O)c1C`, the “ratio change, negative = disruption” value was 1.03%. For `Oc1ccc2cc(SSc3ccc4cc(O)ccc4c3)ccc2c1`, the Potency was 42.2 µM (active). With `CC(=O)Nc1ccc(C(=O)CCl)cc1` the “ratio change, negative = disruption” value was -8.95%.
